From PubChem BioAssay (NCI)
The panel holds about 83,000 compounds, 20% with a hit somewhere; the sample as a whole holds those more often.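 Each cell line was grown in a 96-well plate and treated with one concentration of compound for 48 hours. Values below 10 were considered active.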 Active and inactive are the calls of the source.

Experiments:
Assay in all cases: NCI-60 one-dose screen, 48 h (100 = growth as untreated, 0 = no growth, -100 = all killed)
[1] = tested on: SK-MEL-2 melanoma; conditions: 10 µM
[2] = tested on: EKVX NSCLC; conditions: 10 µM
[3] = tested on: SN12C renal; conditions: 10 µM
[4] = tested on: UO-31 renal; conditions: 10 µM
[5] = tested on: TK-10 renal; conditions: 10 µM unless noted
[6] = tested on: ACHN renal; conditions: 10 µM
[7] = tested on: CAKI-1 renal; conditions: 10 µM
[8] = tested on: A498 renal; conditions: 10 µM
[9] = tested on: CCRF-CEM leukemia; conditions: 10 µM
[10] = tested on: MOLT-4 leukemia; conditions: 10 µM
[11] = tested on: SR leukemia; conditions: 10 µM
[12] = tested on: RPMI-8226 leukemia; conditions: 10 µM
[13] = tested on: OVCAR-8 ovarian; conditions: 10 µM
[14] = tested on: OVCAR-5 ovarian; conditions: 10 µM
[15] = tested on: SK-OV-3 ovarian; conditions: 10 µM
[16] = tested on: IGROV1 ovarian; conditions: 10 µM
[17] = tested on: OVCAR-3 ovarian; conditions: 10 µM
[18] = tested on: HS 578T breast; conditions: 10 µM
[19] = tested on: NCI/ADR-RES ovarian; conditions: 10 µM
[20] = tested on: OVCAR-4 ovarian; conditions: 10 µM

Measured: growth

CN(c1ccccc1)c1ncnc2c1ncn2C
inactive: [1] 100% | [2] 102% | [3] 98% | [4] 79.9% | [5] 105% | [6] 101% | [7] 94% | [8] 88.4% | [9] 99.1% | [10] 95.6% | [11] 98.2% | [12] 106% | [13] 102% | [14] 121% | [15] 105% | [16] 118% | [17] 111% | [18] 103% | [19] 105%

O=C(/C=C/C(=O)c1ccccc1)c1ccccc1
inactive: [1] 119% | [2] 102% | [3] 108% | [4] 97.6% | [5] 86.9% | [6] 90.1% | [7] 94.9% | [8] 85.2% | [9] 37.9% | [10] 79.2% | [11] 71.3% | [12] 80.8% | [13] 110% | [14] 115% | [15] 115% | [16] 113% | [17] 102% | [19] 114%

CC(=O)Nc1c(C)cc(C)cc1C
inactive: [1] 102% | [2] 101% | [3] 111% | [4] 95.5% | [5] 104% | [6] 107% | [7] 91.6% | [8] 109% | [9] 107% | [10] 97.2% | [11] 98.7% | [12] 111% | [13] 104% | [14] 115% | [20] 95.9% | [15] 113% | [16] 110% | [17] 102% | [18] 111% | [19] 99.7%

Cc1cc(OCCO)cc(C)c1Cl
inactive: [1] 117% | [2] 142% | [3] 98.9% | [4] 109% | [5] 123% | [6] 116% | [7] 115% | [8] 102% | [9] 96.3% | [10] 100% | [11] 124% | [12] 102% | [13] 106% | [14] 115% | [20] 122% | [15] 117% | [16] 113% | [17] 118% | [18] 104% | [19] 108%

Cc1cc(N2CCC(N3CCCC3)CC2)nc(/N=C(\N)Nc2ccc(Cl)c(Cl)c2)n1
active: [1] -71.7% | [2] 2.57% | [4] -97.4% | [5] -86.3% | [6] -27.8% | [7] -40.6% | [9] -11.8% | [10] -19.8% | [11] -54.3% | [12] -36.7% | [13] -9.16% | [20] -13.2% | [18] -25.8%
inactive: [3] 93.7% | [8] 45.7% | [15] 88.3% | [16] 12.3% | [17] 69.7% | [19] 30.3%

Cc1cccc([N+](=O)[O-])c1Cl
inactive: [1] 109% | [2] 96.8% | [3] 106% | [4] 87.3% | [5] 119% | [6] 97.4% | [7] 92.3% | [8] 94.5% | [9] 99% | [10] 122% | [11] 117% | [12] 103% | [13] 99.6% | [20] 109% | [15] 107% | [16] 112% | [17] 106% | [18] 98.1% | [19] 92.8%

COc1ccc(NC(=O)CCl)cc1
inactive: [1] 74.9% | [2] 103% | [3] 67.2% | [4] 90.9% | [5] 118% | [6] 88.8% | [7] 97% | [8] 120% | [9] 50.5% | [10] 64.4% | [11] 56.3% | [12] 55.8% | [13] 80.8% | [14] 68.2% | [15] 87.7% | [16] 59% | [19] 77%

CC(=O)OCC(=O)[C@@]1(O)CC[C@H]2[C@@H]3CC[C@@H]4C[C@H](O)CC[C@]4(C)[C@H]3C(=O)C[C@@]21C
inactive: [1] 101% | [2] 98.4% | [3] 102% | [4] 96.3% | [5] 110% | [6] 107% | [7] 89.4% | [8] 91.8% | [9] 74% | [10] 79.8% | [11] 95.2% | [12] 95.1% | [13] 107% | [20] 116% | [15] 109% | [16] 93.3% | [17] 122% | [18] 100% | [19] 110%
